# Entries with a potency or affinity are not part of this list. Results filed as inconclusive are left out. Active and inactive are the calls of the source.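 How the source made its calls: active means fluorescence drops, meaning less fungal growth, with half-maximal dose at most ten times the top valid tested dose; inconclusive means flat curve with 30 to 70% inhibition, or poor fit; inactive means the rest, including compounds that raise the signal.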
# Test: growth inhibition of azole-resistant C. albicans, dose response, CaCi-8 strain, Alamar Blue, dry powder, set 2 (AID 488909)
# Details: C. albicans CaCi-8 + fluconazole, 48 h; series mostly up to 26 µM
row,SMILES,outcome
1,Clc1ccc2c(N3CCNCC3)ccnc2c1,inactive
2,Cc1cc(N2CCN(C(=O)c3ccc(Cl)cc3)CC2)c2ccccc2n1,inactive
3,N#Cc1ccc(N2CCN(C(=O)c3ccc(Cl)cc3)CC2)nc1,inactive
4,COCCC(=O)N1CCN(c2ccnc3cc(Cl)ccc23)CC1,inactive

# From PubChem BioAssay AID488909 (Broad Institute, 2010)
